Source: PubChem BioAssay (NCATS)
Records with an inconclusive call do not appear. Active and inactive are the calls of the source. Unless noted, the call rests on the fitted dose curve.

How the values were obtained:
[1] = biological target: Estrogen receptor (Homo sapiens) (UniProt P03372); assay: qHTS assay for small molecule antagonists of estrogen receptor alpha signaling (AID 588513; active means well fitted curve in the direction sought with a large enough effect in the signal ratio, with a control signal flat, not every such curve was filed as active; the % refers to the signal ratio; further: on the % scale 0 is the no-effect control and ±100 the full control effect)
Sequence of Estrogen receptor (Homo sapiens) (P03372 whole entry, looked up): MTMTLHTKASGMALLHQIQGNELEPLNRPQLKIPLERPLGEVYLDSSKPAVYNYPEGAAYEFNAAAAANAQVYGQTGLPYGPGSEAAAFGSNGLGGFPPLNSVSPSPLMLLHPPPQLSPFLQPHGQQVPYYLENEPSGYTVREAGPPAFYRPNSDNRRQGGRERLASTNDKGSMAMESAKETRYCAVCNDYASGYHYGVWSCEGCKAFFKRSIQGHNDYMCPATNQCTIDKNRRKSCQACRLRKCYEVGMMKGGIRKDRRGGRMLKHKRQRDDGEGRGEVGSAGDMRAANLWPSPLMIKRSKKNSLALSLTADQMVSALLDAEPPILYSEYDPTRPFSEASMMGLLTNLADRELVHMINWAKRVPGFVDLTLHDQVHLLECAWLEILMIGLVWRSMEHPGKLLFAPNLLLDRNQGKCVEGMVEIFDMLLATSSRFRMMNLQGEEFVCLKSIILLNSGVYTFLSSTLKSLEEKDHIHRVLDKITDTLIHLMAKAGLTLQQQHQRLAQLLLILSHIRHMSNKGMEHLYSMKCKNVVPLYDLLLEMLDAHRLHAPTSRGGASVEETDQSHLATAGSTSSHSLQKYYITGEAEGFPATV
Outline: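 ER-alpha-UAS-bla GripTite HEK 293 cells in 2% charcoal/dextran-treated FBS medium; compounds titrated (1:2, duplicate), then stimulated with 0.5 nM 17-beta-estradiol for 18 h at 37C. CCF4 beta-lactamase fluorescence; Hill-fit IC50 and efficacy.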

[2] = biological target: Peroxisome proliferator-activated receptor delta (Homo sapiens) (UniProt Q03181); assay: qHTS assay for small molecule agonists of peroxisome proliferator-activated receptor delta signaling (AID 588534);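 further: 0% = DMSO basal wells and 100% = positive control agonist at 10 µM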
Sequence of Peroxisome proliferator-activated receptor delta (Homo sapiens) (Q03181 whole entry, looked up): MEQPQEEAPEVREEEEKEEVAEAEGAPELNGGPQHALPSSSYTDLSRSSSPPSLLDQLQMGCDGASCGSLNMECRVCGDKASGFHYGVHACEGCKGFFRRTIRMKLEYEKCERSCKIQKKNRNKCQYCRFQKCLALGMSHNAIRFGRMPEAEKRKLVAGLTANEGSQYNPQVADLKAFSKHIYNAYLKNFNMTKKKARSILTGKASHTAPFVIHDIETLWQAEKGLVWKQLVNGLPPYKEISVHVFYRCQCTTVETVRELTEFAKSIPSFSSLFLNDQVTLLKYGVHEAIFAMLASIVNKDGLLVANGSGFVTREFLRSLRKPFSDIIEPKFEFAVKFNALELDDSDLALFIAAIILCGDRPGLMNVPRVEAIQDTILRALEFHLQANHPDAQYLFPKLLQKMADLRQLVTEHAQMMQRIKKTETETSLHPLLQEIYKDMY
Outline: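 Fluorescence from CCF4 substrate cleavage by beta-lactamase reporter, read 2 hrs at RT, measured agonist activity. Compounds were tested with 18 hrs exposure at 37 C. Concentration-response data fitted to Hill equation.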

[3] = biological target: Peroxisome proliferator-activated receptor gamma (Homo sapiens) (UniProt P37231); assay: qHTS assay for small molecule agonists of peroxisome proliferator-activated receptor gamma signaling (AID 588536; active means well fitted curve in the direction sought with a large enough effect in the signal ratio, with a control signal flat, not every such curve was filed as active; the % refers to the signal ratio;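 further: 0% = DMSO basal wells and 100% = rosiglitazone at 2 µM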)
Sequence of Peroxisome proliferator-activated receptor gamma (Homo sapiens) (P37231 whole entry, looked up): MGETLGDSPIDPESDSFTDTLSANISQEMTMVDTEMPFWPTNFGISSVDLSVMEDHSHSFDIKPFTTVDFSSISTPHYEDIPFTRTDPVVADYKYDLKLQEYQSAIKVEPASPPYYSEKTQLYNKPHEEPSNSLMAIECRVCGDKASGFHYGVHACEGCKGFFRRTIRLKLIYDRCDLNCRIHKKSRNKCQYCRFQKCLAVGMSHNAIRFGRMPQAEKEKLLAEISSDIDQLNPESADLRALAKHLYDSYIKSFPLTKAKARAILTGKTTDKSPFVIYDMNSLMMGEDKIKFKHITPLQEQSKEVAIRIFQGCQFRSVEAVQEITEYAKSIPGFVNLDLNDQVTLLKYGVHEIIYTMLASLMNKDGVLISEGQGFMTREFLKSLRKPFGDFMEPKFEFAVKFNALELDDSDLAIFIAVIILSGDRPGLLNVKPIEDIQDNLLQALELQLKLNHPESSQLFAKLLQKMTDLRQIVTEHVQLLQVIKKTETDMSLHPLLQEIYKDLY
Outline: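 PPAR-gamma-UAS-bla HEK293 cells in medium with 1% charcoal/dextran-treated FBS were exposed to compounds for 16 h at 37 C. Beta-lactamase activity was read with CCF4 substrate (405 nm excitation, 460/530 nm emission).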

[4] = biological target: Vitamin D3 receptor (Homo sapiens) (UniProt P11473); assay: qHTS assay for small molecule antagonists of vitamin D receptor signaling (AID 588541);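 further: receptor activated by calcitriol during compound treatment; series mostly up to about 77 µM; on the % scale 0 is the no-effect control and ±100 the full control effect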
Sequence of Vitamin D3 receptor (Homo sapiens) (P11473 whole entry, looked up): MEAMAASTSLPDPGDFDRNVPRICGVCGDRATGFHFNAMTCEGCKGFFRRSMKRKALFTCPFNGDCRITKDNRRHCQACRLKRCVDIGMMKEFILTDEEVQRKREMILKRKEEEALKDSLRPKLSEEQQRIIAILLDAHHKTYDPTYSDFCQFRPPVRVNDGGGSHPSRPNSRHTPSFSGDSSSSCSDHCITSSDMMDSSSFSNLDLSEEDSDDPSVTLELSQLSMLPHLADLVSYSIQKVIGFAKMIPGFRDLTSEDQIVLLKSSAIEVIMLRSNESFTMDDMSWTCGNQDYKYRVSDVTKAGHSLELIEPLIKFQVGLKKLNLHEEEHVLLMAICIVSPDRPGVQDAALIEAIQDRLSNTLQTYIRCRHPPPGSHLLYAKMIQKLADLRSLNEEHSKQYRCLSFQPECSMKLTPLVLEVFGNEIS
Outline: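 VDR-UAS-bla HEK293T cells (2000/well, 2% charcoal-stripped FBS) were treated with titrated compounds plus 1-alpha,25-dihydroxyvitamin D3 (50 nM or 3 nM final) for 16 h at 37 C. CCF4 beta-lactamase fluorescence was read; Hill fits gave IC50.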

[5] = biological target: Vitamin D3 receptor (Homo sapiens) (UniProt P11473); assay: qHTS assay for small molecule agonists of vitamin D receptor signaling (AID 588543);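 further: 0% = DMSO basal and 100% = reference agonist control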
Outline: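 VDR-UAS-bla HEK293T cells, 2000/well, 2% charcoal-stripped FBS; compound titration 16 h at 37 C; CCF4 beta-lactamase ratio read. Normalized to 50 nM 1-alpha,25-dihydroxyvitamin D3 (100%) and DMSO; Hill fit gives EC50, efficacy.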

[6] = qHTS assay for small molecule agonists of retinoid X receptor alpha signaling (AID 588544); details: HEK293T RXRa-UAS-bla, beta-lactamase reporter, 18 h; 530 nm emission;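 on activation: 0% = DMSO basal wells and 100% = reference agonist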
[7] = biological target: Retinoic acid receptor RXR-alpha (Homo sapiens) (UniProt P19793); assay: as above
Sequence of Retinoic acid receptor RXR-alpha (Homo sapiens) (P19793 whole entry, looked up): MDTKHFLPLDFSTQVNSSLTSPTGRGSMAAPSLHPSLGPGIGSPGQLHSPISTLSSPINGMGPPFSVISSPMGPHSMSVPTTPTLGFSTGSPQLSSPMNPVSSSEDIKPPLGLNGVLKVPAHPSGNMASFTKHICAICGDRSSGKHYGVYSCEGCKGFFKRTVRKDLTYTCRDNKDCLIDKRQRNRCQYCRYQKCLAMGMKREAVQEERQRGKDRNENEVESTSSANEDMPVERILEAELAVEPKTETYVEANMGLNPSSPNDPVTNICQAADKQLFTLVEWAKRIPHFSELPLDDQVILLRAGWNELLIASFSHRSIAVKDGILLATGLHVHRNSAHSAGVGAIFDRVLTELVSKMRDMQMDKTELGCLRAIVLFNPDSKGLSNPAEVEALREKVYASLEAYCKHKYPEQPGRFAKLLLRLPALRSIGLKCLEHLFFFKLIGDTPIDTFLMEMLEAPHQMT

[8] = biological target: Thyroid hormone receptor beta (Homo sapiens) (UniProt P10828); assay: qHTS assay for small molecule agonists of thyroid hormone receptor beta signaling (AID 588545);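 further: 0% = DMSO only and 100% = 10 nM T3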
Sequence of Thyroid hormone receptor beta (Homo sapiens) (P10828 whole entry, looked up): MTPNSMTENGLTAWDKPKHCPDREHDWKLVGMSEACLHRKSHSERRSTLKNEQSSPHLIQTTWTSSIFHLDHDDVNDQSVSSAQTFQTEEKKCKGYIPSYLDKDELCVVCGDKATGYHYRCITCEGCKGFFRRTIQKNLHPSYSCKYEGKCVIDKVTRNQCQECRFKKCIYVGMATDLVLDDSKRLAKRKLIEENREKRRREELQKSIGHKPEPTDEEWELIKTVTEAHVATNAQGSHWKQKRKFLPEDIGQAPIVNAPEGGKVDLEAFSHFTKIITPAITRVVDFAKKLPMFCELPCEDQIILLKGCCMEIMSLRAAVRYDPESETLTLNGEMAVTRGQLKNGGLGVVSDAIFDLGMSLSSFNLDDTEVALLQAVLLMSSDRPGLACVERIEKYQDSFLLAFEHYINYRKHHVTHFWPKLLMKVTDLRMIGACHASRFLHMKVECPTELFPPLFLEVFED
Outline: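 Compounds were tested as agonists in TR-UAS-bla-GripTite HEK 293 cells. After 18 hrs at 37 C, CCF4 substrate was added and fluorescence read after 2 hrs at room temperature.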

[9] = qHTS assay for small molecule antagonists of retinoid X receptor alpha signaling (AID 588546; active means well fitted inhibition curve with a large enough effect in the signal ratio, with a control signal flat, not every such curve was filed as active; the % refers to the signal ratio;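 further: cells stimulated with 9-cis-retinoic acid as agonist; on the % scale 0 is the no-effect control and ±100 the full control effect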); details: HEK293T RXRa-UAS-bla, beta-lactamase ratio, antagonist mode; measured here: W530 green channel, cytotoxicity proxy
Outline: (§1)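 Beta-lactamase reporter inhibition, read as CCF4 fluorescence ratio (ex 405, em 460/530 nm) after 2 h at RT. HEK293T UAS-bla cells, 2500/well, were stimulated with 9-cis-RA at 500 or 100 nM final alongside test compound for 18 h at 37 C.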

[10] = biological target: Retinoic acid receptor RXR-alpha (Homo sapiens) (UniProt P19793); assay: as above; details: HEK293T RXRa-UAS-bla, beta-lactamase ratio, antagonist mode
Outline: as §1

[11] = qHTS assay for small molecule activators of the p53 signaling pathway (AID 651743; active means well fitted activation curve with a large enough effect in the signal ratio, not every such curve was filed as active; the % refers to the signal ratio; further: series mostly up to about 92 µM; % of control where 0% means no effect); details: HCT-116 p53RE-bla, beta-lactamase FRET ratio, 16 h; activation: stronger effect = higher value
Outline: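 Cell-based beta-lactamase reporter (p53 response elements, HCT-116 background). After a 5-hour preincubation, cells received compound for 16 hours at 37 C; substrate development ran 2 hours at room temperature.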

[12] = qHTS assay for small molecule activators of the nuclear factor-kappa B (NF-kB) signaling pathway (AID 651749; active means well fitted activation curve with a large enough effect in the signal ratio; the % refers to the signal ratio; further: series mostly up to about 77 µM; % of control where 0% means no effect); details: NF-kB-bla ME-180 cells, beta-lactamase FRET ratio, 16 h; activation: stronger effect = higher value
Outline: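 Screening used 2,000 ME-180 reporter cells per well exposed to pinned compound (23 nL) or DMSO; after 16 hr at 37C, beta-lactamase expression under NF-kB control was assessed through FRET.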

[13] = qHTS assay for environmental chemicals that activate the Aryl hydrocarbon Receptor (AhR) signaling pathway (AID 651777; active means well fitted curve in the direction sought with a large enough effect; an effect the other way counts as inactive or inconclusive; further: % of control where 0% means no effect; nearly all actives have a fitted effect of over 15% in size); details: 1A2-DRE human hepatoma cells, luciferase, 24 h; activation: stronger effect = higher value
Outline: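 Stable CYP1A2 promoter/DRE-luciferase human hepatoma line treated 24 hr; One-Glo luminescence, 30 min RT.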

[14] = biological target: Peroxisome proliferator-activated receptor alpha (Homo sapiens) (UniProt Q07869); assay: qHTS assay for small molecule agonists of the peroxisome proliferator-activated receptor alpha (PPARalpha) signaling pathway (AID 651778; active means well fitted curve in the direction sought with a large enough effect; an effect the other way counts as inactive or inconclusive; further: % of control where 0% means no effect); details: PathHunter PPARalpha complementation, chemiluminescence, 6 h; max response: stronger effect = higher value
Sequence of Peroxisome proliferator-activated receptor alpha (Homo sapiens) (Q07869 whole entry, looked up): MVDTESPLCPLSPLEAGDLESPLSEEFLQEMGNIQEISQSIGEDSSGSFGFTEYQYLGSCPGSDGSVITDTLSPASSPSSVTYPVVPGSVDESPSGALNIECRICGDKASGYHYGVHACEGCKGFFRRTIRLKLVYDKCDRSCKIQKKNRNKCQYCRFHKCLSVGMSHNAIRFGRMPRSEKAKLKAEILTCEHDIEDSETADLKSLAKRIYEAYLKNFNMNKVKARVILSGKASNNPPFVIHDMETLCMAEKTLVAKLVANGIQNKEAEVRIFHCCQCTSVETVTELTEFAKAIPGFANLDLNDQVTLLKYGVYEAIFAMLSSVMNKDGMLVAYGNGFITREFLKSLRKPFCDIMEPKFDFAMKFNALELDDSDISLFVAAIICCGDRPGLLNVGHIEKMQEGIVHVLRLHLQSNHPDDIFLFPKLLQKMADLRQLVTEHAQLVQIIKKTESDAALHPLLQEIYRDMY
Outline: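 Cells plated at 2,000/well and held overnight at 37 C, 5% CO2, then compound added by pin tool for 6 hr; after PathHunter detection reagent and 60 min at room temperature, chemiluminescence from enzyme complementation was read.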

[15] = qHTS assay for small molecule agonists of the antioxidant response element (ARE) signaling pathway measured by Nrf2-dependant transcriptional activity (AID 720636; active means well fitted curve in the direction sought with a large enough effect in the repeat runs; an effect the other way counts as inactive or inconclusive;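 further: HepG2 cells with an ARE-driven luciferase reporter; % of control where 0% means no effect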)
Outline: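 Reporter gene assay, HepG2 ARE-luc: 16 hr compound, 37 C, 5% CO2; read-out luciferase luminescence.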

[16] = qHTS assay for small molecule agonists of the antioxidant response element (ARE) signaling pathway measured by Nrf2-dependant transcriptional activity - cell viability counter screen (AID 720653; active means well fitted curve in the direction sought with a large enough effect in the repeat runs; an effect the other way counts as inactive or inconclusive; further: on the % scale 0 is the no-effect control and ±100 the full control effect); details: ARE-bla HepG2 viability, CellTiter-Glo ATP luminescence, 16 h; max response: stronger effect = lower value
Outline: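 ARE-bla HepG2 cells (2,000/well) rested 5 hrs at 37C/5% CO2, then exposed to compounds in DMSO for 16 hrs. Viability was read in the same wells as intracellular ATP by luminescence, 30 min at room temperature after reagent addition.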

[17] = qHTS assay for cell viability of HEK293 cells (AID 743288; active means well fitted curve in the direction sought with a large enough effect; an effect the other way counts as inactive or inconclusive; further: on the % scale 0 is the no-effect control and ±100 the full control effect; nearly all actives have a fitted effect of over 50% in size); details: ATP luminescence (CellTiter-Glo), 18 h; max response: stronger effect = lower value
Outline: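 Parental HEK293 cells, 2,000 per well, preincubated at least 5 h at 37 C, then exposed to compounds in DMSO for 18 h at 37 C. Viability by CellTiter-Glo ATP luminescence after 30 min at room temperature.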

[18] = qHTS assay for cell viability of the p53RE-bla HCT-116 cell line (AID 743292; active means well fitted curve in the direction sought with a large enough effect; an effect the other way counts as inactive or inconclusive; further: on the % scale 0 is the no-effect control and ±100 the full control effect; nearly all actives have a fitted effect of over 55% in size)
Outline: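 Readout: CellTiter-Glo luminescence after 30 min RT. Treatment: compounds in DMSO, 16 h, 37 C. Cells: CellSensor p53RE-bla HCT-116, 4,000/well, preincubated 5 h.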

[19] = biological target: Nuclear receptor subfamily 1 group I member 2 (Rattus norvegicus) (UniProt Q9R1A7); assay: qHTS assay for small molecule activators of the rat pregnane X receptor (rPXR) signaling pathway (AID 651751; call rule not given here; further: 0% is about no effect); details: rPXR reporter cells, luciferase (One-Glo), 24 h
Sequence of Nuclear receptor subfamily 1 group I member 2 (Rattus norvegicus) (Q9R1A7 whole entry, looked up): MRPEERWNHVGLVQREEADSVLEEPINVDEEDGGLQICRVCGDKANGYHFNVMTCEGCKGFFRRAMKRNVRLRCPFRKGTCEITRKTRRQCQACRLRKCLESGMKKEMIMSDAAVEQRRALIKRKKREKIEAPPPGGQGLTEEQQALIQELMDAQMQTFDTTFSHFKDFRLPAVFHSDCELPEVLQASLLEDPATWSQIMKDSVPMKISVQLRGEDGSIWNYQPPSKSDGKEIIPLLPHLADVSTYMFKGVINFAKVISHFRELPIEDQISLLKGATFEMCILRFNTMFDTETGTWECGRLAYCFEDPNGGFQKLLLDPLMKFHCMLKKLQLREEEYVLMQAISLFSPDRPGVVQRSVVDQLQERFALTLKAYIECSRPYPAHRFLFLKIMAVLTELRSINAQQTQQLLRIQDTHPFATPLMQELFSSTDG

[20] = biological target: Estrogen receptor (Homo sapiens) (UniProt P03372); assay: qHTS assay for small molecule agonists of estrogen receptor alpha signaling (AID 588514);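 further: 0% = vehicle only and 100% = reference agonist; nearly all actives have a fitted effect of over 70% in size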
Outline: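 Cells were plated at 5000/well, incubated 4 hrs at 37 C, dosed with compound titration series, incubated 18 hrs at 37 C, loaded with CCF4 dye for 2 hrs at RT, then fluorescence was read.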

Row | Compound | Potency [1] | outcome [2] | Potency [3] | Potency [4] | outcome [5] | max response [6] [%] | Potency [7] | Potency [8] | max response [9] [%] | max response [10] | activation [11] | activation [12] | activation [13] | max response [14] | Potency [15] | max response [16] | max response [17] | Potency [18] | max response [19] | Potency [20]
1 | COC(=O)c1sccc1S(=O)(=O)NC(=O)Nc1nc(C)nc(OC)n1 | inactive | inactive | inactive | inactive | inactive | -0.622 | inactive | inactive | -1.17 | -14.7% (inactive) | -3.25% (inactive) | -1.57% (inactive) | 0.948% (inactive) | -0.482% (inactive) | inactive | 2.61% (inactive) | -12% (inactive) | inactive | 3.77% (inactive) | 
2 | CS/C(C)=N/OC(=O)N(C)SN(C)C(=O)O/N=C(\C)SC |  | inactive | inactive |  |  |  |  | inactive | 3.2 | 15.5% (inactive) | -1.16% (inactive) | -0.513% (inactive) | 3.44% (inactive) | -1.01% (inactive) | inactive | 6.17% (inactive) | -6.07% (inactive) | inactive | -5.16% (inactive) | inactive
3 | CCOP(=O)(OCC)SCSP(=S)(OCC)OCC |  | inactive | inactive | inactive | inactive |  |  | inactive | -5.91 | -11.3% (inactive) | -1.69% (inactive) | 1.64% (inactive) | 6.55% (inactive) | -0.113% (inactive) | inactive | -1.01% (inactive) | -5.51% (inactive) | inactive |  | inactive
4 | CCOP(=S)(OCC)Oc1nc(Cl)n(C(C)C)n1 | inactive |  | inactive | inactive | inactive |  |  |  | 10.5 | 14.2% (inactive) | -5.02% (inactive) | 1.85% (inactive) |  | 0.789% (inactive) | inactive | -6.76% (inactive) | 6.35% (inactive) |  |  | 
5 | CCOc1nc(C(Cl)(Cl)Cl)ns1 | inactive | inactive | inactive | inactive | inactive | -11.9 | inactive | inactive | -10.8 | 3.55% (inactive) | -0.297% (inactive) | 0.185% (inactive) | 7.64% (inactive) | -0.167% (inactive) |  | -1.82% (inactive) | -11.1% (inactive) |  |  | 
6 | Nc1c(Cl)c(F)nc(OCC(=O)O)c1Cl |  |  | inactive | inactive | inactive | 5.84 | inactive |  | -12.1 | -9.36% (inactive) | 0.955% (inactive) | 0.422% (inactive) | 1.14% (inactive) | 0.318% (inactive) | inactive | 1.18% (inactive) | 4.54% (inactive) | inactive | -2.68% (inactive) | inactive
